Here are results for 15 molecules from PubChem BioAssay.

For part of these data: Entries with a potency or affinity are not part of this list. Activity calls are given as the source filed them.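 Rule for the calls, unless noted: active = fitted half-maximal concentration within the tested range, moderate curve steepness, significant signal drop, and little compound fluorescence or bead-linkage interference; inactive = the rest.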

Assay [1] deals with Cell division control protein 42 homolog (Homo sapiens) (UniProt P60953). The assay is described as follows: inhibition of fluorescent GTP binding to constitutively active Cdc42 – biochemical, multiplex bead flow cytometry, Bodipy-FL-GTP, dose response (AID 1333;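 active = fitted half-maximal concentration within the tested dose range, moderate curve steepness, a statistically real signal drop, and little compound fluorescence or tag-binding interference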). (In general: A flow cytometer gives signals particle by particle.)
Cell division control protein 42 homolog (Homo sapiens), sequence (P60953 whole entry, looked up): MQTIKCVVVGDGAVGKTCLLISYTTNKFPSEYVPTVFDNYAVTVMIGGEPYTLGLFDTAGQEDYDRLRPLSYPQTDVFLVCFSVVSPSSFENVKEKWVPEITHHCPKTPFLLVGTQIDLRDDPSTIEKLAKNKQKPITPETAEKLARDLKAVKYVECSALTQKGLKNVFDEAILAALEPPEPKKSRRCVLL
For assay [2] the target is unchanged. The assay is described as follows: inhibition of fluorescent GTP binding to wildtype Cdc42 – biochemical, multiplex bead flow cytometry, Bodipy-FL-GTP, dose response (AID 1334). The settings on record: bead-based flow cytometry, Bodipy-FL-GTP binding to GST-Cdc42; at 100 µM (top of the series) unless noted.
The target in assay [3] is GTPase HRas (Homo sapiens) (UniProt P01112). The assay is described as follows: Ras wt fluorescent GTP loading blockade – biochemical, wildtype, multiplex bead flow cytometry, dose response (AID 1335;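 active = fitted half-maximal concentration within 10 nM to 100 µM, steepness 0.5 to 2, significant signal drop, low assay interference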). The settings on record: bead-based flow cytometry, Bodipy-GTP binding to GST-Ras; at 100 µM (top of the series) unless noted.
GTPase HRas (Homo sapiens), sequence (P01112 whole entry, looked up): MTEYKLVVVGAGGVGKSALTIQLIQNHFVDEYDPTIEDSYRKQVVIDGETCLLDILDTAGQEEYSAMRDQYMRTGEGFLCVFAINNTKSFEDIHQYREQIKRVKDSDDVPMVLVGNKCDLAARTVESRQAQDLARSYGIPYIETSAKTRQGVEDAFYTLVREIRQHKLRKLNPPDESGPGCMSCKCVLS
Assay [4] has as its system Ras-related protein Rab-7a (dog), GTP binding. The assay is described as follows: blockers of fluorescent GTP binding to Rab7 – biochemical, wildtype, multiplex bead flow cytometry, dose response (AID 1336; call rule not given here).
Assay [5] concerns the target Ras-related C3 botulinum toxin substrate 1 (Homo sapiens) (UniProt P63000). The assay is described as follows: inhibition of wildtype Rac1 nucleotide loading – biochemical, multiplex bead flow cytometry, dose response (AID 1340;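 active = dose curve with midpoint inside tested range, moderate steepness, plateau gap beyond fit error, low compound glow and bead-link interference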). The settings on record: GST-Rac1 beads, Bodipy-FL-GTP binding; at 100 µM (top of the series) unless noted.
Assay [6] deals with GTPase HRas (Homo sapiens) (UniProt P01112). The assay is described as follows: blockade of GTP loading onto mutant Ras – biochemical, activated mutant, multiplex bead flow cytometry, dose response (AID 1341;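 active = dose-response curve with midpoint inside the tested range, moderate steepness, significant amplitude and little compound fluorescence or bead-attachment interference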;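 note: GST-tagged constitutively activated Ras mutant immobilized on beads and multiplexed with other GTPases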).

As to `Nc1c([N+](=O)[O-])cc(-c2cnc[nH]2)cc1[N+](=O)[O-]`, the molecule was classed as inactive in assay [1], in assay [4] and in assay [6]. The fluorescence, percent of control (lower = inhibition) in assay [2] is 38.5%. Besides, in assay [3], the GTP binding, percent of control is 81.1%. In addition, the GTP binding signal, raw median fluorescence (lower = inhibition) (MCF (arbitrary fluorescence units)) in assay [5] worked out at 190.
In the case of `COc1cc(-c2cc(=O)c3c(O)cc(O)cc3o2)ccc1O`, the result in assay [1], in assay [4] and in assay [6] was inactive. For the same molecule, the fluorescence, percent of control (lower = inhibition) in assay [2] came to 36%. Also, the GTP binding, percent of control in assay [3] was 84.7%. The GTP binding signal, raw median fluorescence (lower = inhibition) (MCF (arbitrary fluorescence units)) in assay [5] came to 189.
`O=c1c2ccccc2nc2c3ccccc3cnn12`: the molecule was called inactive in assay [1], in assay [4] and in assay [6]. For the same molecule, the fluorescence, percent of control (lower = inhibition) in assay [2] came to 46.9%. Further, the GTP binding, percent of control in assay [3] was 88.4%. The molecule further yielded a GTP binding signal, raw median fluorescence (lower = inhibition) (MCF (arbitrary fluorescence units)) in assay [5] of 175.
Take `Nc1nn2c(-c3ccccc3)cc(=O)[nH]c2c1N=Nc1ccc(Br)cc1`: the result in assay [1], in assay [4] and in assay [6] was inactive. Moreover, the fluorescence, percent of control (lower = inhibition) in assay [2] worked out at 27.4%. Moreover, the GTP binding, percent of control in assay [3] was determined as 78.1%. In assay [5], this molecule gave a GTP binding signal, raw median fluorescence (lower = inhibition) (MCF (arbitrary fluorescence units)) of 197.
Regarding `COc1ccc(OC)c(S(=O)(=O)Nc2ccc(O)c(Sc3ncn[nH]3)c2)c1`, the molecule was called inactive in assay [1], in assay [4] and in assay [6]. Also, the fluorescence, percent of control (lower = inhibition) in assay [2] came to 48.6%. The GTP binding, percent of control in assay [3] is 65.1%. For the same molecule, in assay [5], the GTP binding signal, raw median fluorescence (lower = inhibition) (MCF (arbitrary fluorescence units)) was 189.
As for `Cc1cc(NC(=O)c2cccc(C(=O)Nc3cc(C)on3)n2)no1`, the result in assay [1], in assay [4] and in assay [6] was inactive. For the same molecule, the fluorescence, percent of control (lower = inhibition) in assay [2] was 40%. Also, in assay [3], the GTP binding, percent of control is 86.3%. The GTP binding signal, raw median fluorescence (lower = inhibition) (MCF (arbitrary fluorescence units)) in assay [5] worked out at 296.
`CN(C)c1ccc(/C=C/c2ccc3c4ccccc4ccc3[n+]2-c2ccccc2)cc1`: the molecule was called inactive in assay [1], in assay [4] and in assay [6]. Also, the fluorescence, percent of control (lower = inhibition) in assay [2] was 40%. The molecule further returned a GTP binding, percent of control in assay [3] of 69.7%. In addition, the GTP binding signal, raw median fluorescence (lower = inhibition) (MCF (arbitrary fluorescence units)) in assay [5] turned out to be 236.
For the molecule `Cc1c2cc(O)c(=O)cc-2oc2cc(O)c(O)cc12`, the result in assay [1], in assay [4] and in assay [6] was inactive. Also, the fluorescence, percent of control (lower = inhibition) in assay [2] stood at 5290%. The molecule also had a GTP binding, percent of control in assay [3] of 5530%. Besides, the GTP binding signal, raw median fluorescence (lower = inhibition) (MCF (arbitrary fluorescence units)) in assay [5] was 5510.
For the molecule `O=C(O)Cc1coc2cc3c(cc12)CCC3`, the call in assay [1], in assay [4] and in assay [6] was inactive. In assay [2], the fluorescence, percent of control (lower = inhibition) is 29.9%. The GTP binding, percent of control in assay [3] amounted to 79.1%. In assay [5], this molecule came in with a GTP binding signal, raw median fluorescence (lower = inhibition) (MCF (arbitrary fluorescence units)) of 251.
Take `COc1cccc(CNCc2sc(C(=O)O)cc2C)c1`: the call in assay [1], in assay [4] and in assay [6] was inactive. For the same molecule, the fluorescence, percent of control (lower = inhibition) in assay [2] stood at 62.1%. This molecule yielded a GTP binding, percent of control in assay [3] of 87.2%. Moreover, the GTP binding signal, raw median fluorescence (lower = inhibition) (MCF (arbitrary fluorescence units)) in assay [5] worked out at 33.8.
For `COCc1cc(C)nc(N/N=C/c2ccc(-c3ccc(C(=O)O)c(Cl)c3)o2)c1C#N`, the molecule was called inactive in assay [1], in assay [4] and in assay [6]. Besides, in assay [2], the fluorescence, percent of control (lower = inhibition) was 30.6%. In addition, the GTP binding, percent of control in assay [3] amounted to 74.4%. The same molecule yielded a GTP binding signal, raw median fluorescence (lower = inhibition) (MCF (arbitrary fluorescence units)) in assay [5] of 180.
In the case of `O=C(O)c1ccc(Nc2nc(-c3cc4ccccc4oc3=O)cs2)cc1O`, the outcome in assay [1], in assay [4] and in assay [6] was inactive. Besides, the fluorescence, percent of control (lower = inhibition) in assay [2] was found to be 29.2%. The molecule also displayed a GTP binding, percent of control in assay [3] of 74.6%. Besides, the GTP binding signal, raw median fluorescence (lower = inhibition) (MCF (arbitrary fluorescence units)) in assay [5] was determined as 177.
Regarding `COc1ccc(C(=O)O)c(OCc2ccccc2Br)c1`, the molecule was classed as inactive in assay [1], in assay [4] and in assay [6]. Moreover, the fluorescence, percent of control (lower = inhibition) in assay [2] is 59.6%. This molecule also yielded a GTP binding, percent of control in assay [3] of 171%. In addition, the GTP binding signal, raw median fluorescence (lower = inhibition) (MCF (arbitrary fluorescence units)) in assay [5] is 56.1.
For the molecule `COc1ccc(-c2csc(C3=C(O)CN(C(C)C)C3=N)n2)cc1OC`, the molecule was called inactive in assay [1], in assay [4] and in assay [6]. In addition, the fluorescence, percent of control (lower = inhibition) in assay [2] was found to be 31.9%. Also, the GTP binding, percent of control in assay [3] is 73.2%. In assay [5], this molecule displayed a GTP binding signal, raw median fluorescence (lower = inhibition) (MCF (arbitrary fluorescence units)) of 181.
For `O=c1c2ccccc2nc2c3ccccc3c(NCCN3CCOCC3)nn12`, the outcome in assay [1], in assay [4] and in assay [6] was inactive. Further, the fluorescence, percent of control (lower = inhibition) in assay [2] came out at 42.6%. The molecule further displayed a GTP binding, percent of control in assay [3] of 52.2%. For the same molecule, in assay [5], the GTP binding signal, raw median fluorescence (lower = inhibition) (MCF (arbitrary fluorescence units)) came out at 132.
